Most compounds without a hit are left out; they make up all but 1.3% or so of the library.
PvdQ inh: blocks Pseudomonas aeruginosa PvdQ acylase activity. purified PvdQ acylase, fluorescence plate reader. inhibition, % at 10 µM. actives 0.063% (n = 340,000). AID 488965; in the data active means inhibition above about 30%, passing the limit was not always enough
HTR5A ag ctr: activates human HTR5A in OPRM1-OPRD1 agonist counter-screen. P47898. activation, % at 9.3 µM. HTR5A agonist assay, luminescence, cell-based. AID 504692. actives 0.61% (n = 340,000); in the data active means activation mostly above about 9.5%, no sharp cut-off; inactive means mostly below about 7.6%
HTR5A inv ag: counter-screen for OPRM1-OPRD1 inverse agonists: human HTR5A inverse agonism; P47898; HTR5A cell line, luminescence; inhibition, % at 9.3 µM; actives 0.083% (n = 340,000); AID 504634; in the data active means inhibition mostly above about 23%, no sharp cut-off; inactive means mostly below about 18%
MOR-DOR inv ag-1: inverse agonists of human mu-delta opioid receptor heterodimerization | P35372+P41143 | cell-based MOR-DOR heterodimer luminescence, inverse agonism | inhibition, % at 9.3 µM | actives 0.21% (n = 340,000); in the data active means inhibition above about 22%, passing the limit was not always enough
Target sequence (P35372 whole entry, looked up): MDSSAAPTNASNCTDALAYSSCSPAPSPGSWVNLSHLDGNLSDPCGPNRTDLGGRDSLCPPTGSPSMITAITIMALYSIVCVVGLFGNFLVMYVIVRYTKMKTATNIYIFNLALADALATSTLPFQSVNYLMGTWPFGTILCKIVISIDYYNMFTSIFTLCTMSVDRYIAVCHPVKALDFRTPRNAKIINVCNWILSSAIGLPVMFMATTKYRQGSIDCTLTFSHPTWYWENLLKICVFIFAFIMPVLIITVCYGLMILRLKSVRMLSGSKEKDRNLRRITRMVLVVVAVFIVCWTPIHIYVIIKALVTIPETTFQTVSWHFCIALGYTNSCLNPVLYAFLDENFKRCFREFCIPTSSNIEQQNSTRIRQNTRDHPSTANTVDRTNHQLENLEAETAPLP
Target sequence (P41143 whole entry, looked up): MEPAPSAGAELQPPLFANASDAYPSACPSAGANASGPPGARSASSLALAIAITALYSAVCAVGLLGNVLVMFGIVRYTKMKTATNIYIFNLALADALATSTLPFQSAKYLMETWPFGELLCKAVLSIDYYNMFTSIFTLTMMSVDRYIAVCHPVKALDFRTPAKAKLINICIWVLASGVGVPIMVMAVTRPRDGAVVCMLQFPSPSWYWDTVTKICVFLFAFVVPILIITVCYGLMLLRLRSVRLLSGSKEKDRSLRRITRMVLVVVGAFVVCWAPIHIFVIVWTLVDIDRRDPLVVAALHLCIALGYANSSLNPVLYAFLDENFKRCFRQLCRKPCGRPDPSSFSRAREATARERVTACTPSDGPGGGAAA
MOR-DOR ag-1: OPRM1-OPRD1 heterodimerization agonism; P35372+P41143; cells, luminescence; activation, % at 9.3 µM; actives 0.3% (n = 340,000); AID 504326; in the data active means activation above about 18%
CR mimetic SO: caloric restriction mimetics inhibiting age-related superoxide in yeast | actives 0.18% (n = 330,000) | superoxide response (% of plate mean), % at 10 µM | S. cerevisiae aged cells, superoxide DHE fluorescence; active compounds read low | AID 2690;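 active means superoxide response under a set limit, about three screen SD below normal, cut at about 65% in these data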;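 further: yeast aged for seven days with compound at 30 °C before DHE staining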
MOR-DOR inv ag-2: opioid heterodimer inverse agonism, HTR5A counter-screen; shares compounds with HTR5A inv ag; U2OS counter-screen cells, complementation luminescence; inhibition, % at 9.3 µM; 190 tested, under 10 active; AID 504912
HTR5A inv confrm: confirmation of human HTR5A inverse agonists. shares compounds with HTR5A inv ag. HTR5A-expressing cells, inverse agonism, luminescence. inhibition, % at 9.3 µM. 190 tested, under 10 active. AID 504916
MOR-DOR ag-2: counter-screen for HTR5A agonists: OPRM1-OPRD1 heterodimerization agonism. actives 13% (n = 800). shares compounds with HTR5A ag ctr. activation, % at 9.3 µM. U2OS counter-screen cells, complementation luminescence, 3 h; in the data active means activation above about 18%
HTR5A ag conf: HTR5A (human) agonism, confirmation | shares compounds with HTR5A ag ctr | HTR5A agonist cell assay, luminescence | actives 17% (n = 800) | activation, % at 9.3 µM; in the data active means activation above about 17%
Each line names hits and unclear results; the compound was inactive in the other large screens (follow-up assays come after a bar, where shown). Unless noted, how the calls were made is not given here.

CN(C)c1ccc(S(=O)(=O)c2ccc(Cl)cc2)cc1	HTR5A ag ctr 16 | MOR-DOR ag-2 inactive | HTR5A ag conf inactive
O=C(c1ccc(Cl)c(S(=O)(=O)NCc2ccccc2)c1)N1CCN(c2ccccn2)CC1	HTR5A ag ctr 21.4 | MOR-DOR ag-2 inactive | HTR5A ag conf inactive
COc1ccc(C(CCN(Cc2ccc(OC)c(OC)c2)C(C)=O)c2ccccc2)cc1 (stereo unspecified)	none
CCN(CC(=O)Nc1ccc(NC(C)=O)cc1)C(=O)c1ccc(C(=O)c2ccccc2)cc1	HTR5A ag ctr 22 | MOR-DOR ag-2 inactive | HTR5A ag conf 30
O=C(c1cccc(Cl)c1)N(Cc1cccs1)C1CCS(=O)(=O)C1 (stereo unspecified)	none
Cc1cc(C)c(NC(=O)CNC(=O)c2ccc3c(=O)n4c(nc3c2)CCC4)c(C)c1	none
COc1cccc(CN2CCN(Cc3cc(OC)c(OC)cc3[N+](=O)[O-])CC2)c1	none
Cc1ccc(-n2nnc3c(=O)n(CC(N)=O)cnc32)cc1	none
CC(C)(C)c1ccc(-n2ncc3c2CCCC3NC(=O)c2cnccn2)cc1 (stereo unspecified)	none
Cc1ccccc1C1c2[nH]c3ccccc3c2C[C@H]2C(=O)N(C3CCN(Cc4ccccc4)CC3)CC(=O)N12 (stereo partly specified)	HTR5A inv ag 32 | MOR-DOR inv ag-2 inactive | HTR5A inv confrm inactive
CC(=O)N1c2ccccc2-c2nc3ccccc3n2C1C (stereo unspecified)	HTR5A inv ag 32 | MOR-DOR inv ag-2 inactive | HTR5A inv confrm inactive
Cc1cnc(N=Nc2ccccc2)[nH]1	none (no result: CR mimetic SO)
COC(=O)c1cccc(S(=O)(=O)N2CCOCC2)c1	none
CSCCC(NC(=O)c1ccco1)C(=O)N(C)CC(=O)Nc1c(Cl)cccc1Cl (stereo unspecified)	none
O=C(CSc1ccc(-c2ccc(F)cc2)nn1)NCc1ccco1	HTR5A ag ctr 19 | MOR-DOR ag-2 inactive | HTR5A ag conf inactive
COc1ccc(NC(=O)CN(C)C(=O)C2CC(=O)N(c3cccc4ccccc34)C2)cc1 (stereo unspecified)	HTR5A ag ctr 16.0 | MOR-DOR ag-2 inactive | HTR5A ag conf inactive
COc1cccc(/C=C/c2ccc3cccc(O)c3n2)c1OC	HTR5A inv ag 32 | MOR-DOR inv ag-2 inactive | HTR5A inv confrm inactive
Fc1cccc(Cl)c1CSC1=NCCS1	none
CN(C)c1ccc2nc3c(=O)[nH]c(=O)nc-3n(CC(O)C(O)C(O)CO)c2c1 (stereo unspecified)	HTR5A inv ag 33 | MOR-DOR inv ag-2 inactive | HTR5A inv confrm 85
CCOc1ccc(C(=O)N2CCN(Cc3ccccc3)CC2)cc1OCC	HTR5A ag ctr 16 (no result: CR mimetic SO) | MOR-DOR ag-2 inactive | HTR5A ag conf inactive
NC(=O)CC(NC(=O)c1ccc(Br)cc1)c1ccc(NC2CCCCCC2)c([N+](=O)[O-])c1 (stereo unspecified)	none
CCOC(=O)c1cccc(NC(=O)C2CCC(CNc3c(N4CCOCC4)c(=O)c3=O)CC2)c1 (stereo unspecified)	HTR5A ag ctr 22.0 | MOR-DOR ag-2 inactive | HTR5A ag conf inactive
Cc1c(N2C(=O)/C(=C/c3ccc(N(C)C)cc3)N(C)C2=S)c(=O)n(-c2ccccc2)n1C	HTR5A inv ag 29 (no result: CR mimetic SO) | MOR-DOR inv ag-2 inactive | HTR5A inv confrm inactive
CC(=O)c1cccc(NS(=O)(=O)c2ccc(-c3cnc(C4CC4)o3)cc2)c1	none
CC(C(=O)Nc1ccccc1)C(=O)Nc1ccccc1	none
CCOc1cc(N2CCOCC2)c(OCC)cc1NC(=O)c1cc(-c2ccco2)nc2ccccc12	HTR5A ag ctr 24 | MOR-DOR ag-2 96 | HTR5A ag conf inactive
CCCc1nc(SCc2ccc(OCC)cc2)n[nH]1	none
O=C1[C@H]2CCCC[C@H]2C(=O)N1CCCCN1CCN(c2nsc3ccccc23)CC1	none
COCCOC(=O)C1=C(C)OC(N)=C(C#N)C1c1ccc2c(c1)OCO2 (stereo unspecified)	HTR5A inv ag 33 | MOR-DOR inv ag-2 inactive | HTR5A inv confrm inactive
COc1cc(F)c(C2=CC(=O)C[C@H](c3ccc(Cl)cc3)C2)cc1F	none
COC(=O)NNC(=O)c1ccc(Cl)cc1Cl	none
COc1cccc(OC)c1C(=O)Nc1ccc(C(=O)NCc2ccccc2)cc1	none
Nc1nc(SCc2ccc(Br)cc2)c2ncn(C3OC(CO)C(O)C3O)c2n1 (stereo unspecified)	none (no result: CR mimetic SO)
Cn1cc(S(=O)(=O)NCc2cccs2)c(=O)n(C)c1=O	HTR5A ag ctr 19 | MOR-DOR ag-2 inactive | HTR5A ag conf inactive
CCOC(=O)C1(Cc2cccc(OC)c2)CCCN(Cc2cc(C(C)C)n[nH]2)C1 (stereo unspecified)	HTR5A ag ctr 16 | MOR-DOR ag-2 inactive | HTR5A ag conf 38
Cc1cccc(OCCC(=O)OCC(=O)Nc2c(C)nn(-c3ccccc3)c2C)c1	none
O=c1[nH]c(C2CCN(S(=O)(=O)c3ccc(C(F)(F)F)cc3)CC2)nc2c1nnn2Cc1ccc(F)cc1	PvdQ inh inconclusive, HTR5A ag ctr 18.1 | MOR-DOR ag-2 inactive | HTR5A ag conf inactive
Fc1ccc(CN2CCN(C(c3ccccc3)c3ccccc3)CC2)cc1	none
Cc1nc(Nc2ccc(Cl)cc2)c(C#N)c(=O)[nH]1	HTR5A ag ctr 15.6 | MOR-DOR ag-2 inactive | HTR5A ag conf inactive
COc1ccc(/C=C/c2ccc3cccc(O)c3n2)c(OC)c1OC	HTR5A inv ag 35 | MOR-DOR inv ag-2 inactive | HTR5A inv confrm inactive
CC(C)Oc1ccc(C2CNC(=O)C2)cc1 (stereo unspecified)	HTR5A ag ctr 23.1 | MOR-DOR ag-2 inactive | HTR5A ag conf 64.6
Cc1cc(NS(=O)(=O)c2ccc(NC(=O)COc3ccc(Cl)cc3Cl)cc2)no1	HTR5A ag ctr 20 | MOR-DOR ag-2 inactive | HTR5A ag conf inactive
C=CCN=C(NC#N)SCC(=O)NC(C)(C)C	HTR5A ag ctr 17 | MOR-DOR ag-2 20 | HTR5A ag conf inactive
O=C(Cc1ccc([N+](=O)[O-])cc1)N/N=C/c1cccs1	none
